Values joined by “and” are separate entries in the source; they are usually repeats but may differ in a detail not shown here. Identical values can stand only once. Records with an inconclusive call do not appear. A structure can be active in one record and inactive in another. Active and inactive are the calls of the source. Unless noted, calls come from the whole dose curve; as a rule, active = well fitted curve in the direction sought with a large enough effect; inconclusive = small, poorly fitted or top-dose-only effect, or another doubt; inactive = no such curve, though single readings can be large; an effect the other way counts as inactive or inconclusive.
Columns and labels:
C33A = experiment: Primary qHTS to identify gynecologic anti-cancer compounds using libraries of approved drugs and bioactive compounds (AID 1345084); conditions: Gynecologic cancer cell panel viability, ATPlite luminescence, 48 h; series mostly up to 57.5 µM; note: nearly all actives have a fitted effect of over 55% in size; note: potency is the fitted concentration of half-maximal effect
In short: (§1)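 Five-point cytotoxicity, 48 h drug exposure at 37 C, 5% CO2, on cells seeded 16 h beforehand. ATP content read by ATPlite luminescence.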

CAOV3 = experiment: as above; conditions: Gynecologic cancer cell panel viability, ATPlite luminescence, 48 h; series mostly up to 57.5 µM
In short: as §1

CASKI = experiment: as above; conditions: Gynecologic cancer cell panel viability, ATPlite luminescence, 48 h; series mostly up to 57.5 µM
In short: as §1

Es-2 = experiment: as above; conditions: Gynecologic cancer cell panel viability, ATPlite luminescence, 48 h; series mostly up to 57.5 µM
In short: as §1

HeLa = experiment: as above; conditions: Gynecologic cancer cell panel viability, ATPlite luminescence, 48 h; series mostly up to 57.5 µM
In short: as §1

Hek293T = experiment: as above; conditions: Gynecologic cancer cell panel viability, ATPlite luminescence, 48 h, control line for the selectivity index; series mostly up to 57.5 µM
In short: as §1

JEG-3 = experiment: as above; conditions: Gynecologic cancer cell panel viability, ATPlite luminescence, 48 h; series mostly up to 57.5 µM
In short: as §1

PA-1 = experiment: as above; conditions: Gynecologic cancer cell panel viability, ATPlite luminescence, 48 h; series mostly up to 57.5 µM
In short: as §1

SKOV3 = experiment: as above; conditions: Gynecologic cancer cell panel viability, ATPlite luminescence, 48 h; series mostly up to 57.5 µM
In short: as §1

Tov-21-G = experiment: as above; conditions: Gynecologic cancer cell panel viability, ATPlite luminescence, 48 h; series mostly up to 57.5 µM
In short: as §1

Tov112D = experiment: as above; conditions: Gynecologic cancer cell panel viability, ATPlite luminescence, 48 h; series mostly up to 57.5 µM
In short: as §1

[1] = Drug repurposing screens with cells derived from glioblastoma tumor samples (AID 1345199); conditions: GBM patient neurospheres viability, ATP luminescence, 48 h; note: nearly all actives have a fitted effect of over 40% in size; note: potency is the fitted concentration of half-maximal effect; for activity, negative = cell killing: % is set by controls: 0 for no effect and ±100 for the full control effect
In short: (§2)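 Four patient lines of CD133+ GBM neurospheres were screened at several concentrations; hits were retested in those lines plus three slower-growing GBM lines, using 48-hour treatment and ATP-based viability.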

[2] = target: Nuclear receptor subfamily 1 group I member 2 (Rattus norvegicus) (UniProt Q9R1A7); experiment: qHTS assay for small molecule activators of the rat pregnane X receptor (rPXR) signaling pathway (AID 651751; call rule not given here; note: 0% is about no effect); conditions: rPXR reporter cells, luciferase (One-Glo), 24 h
WaGa = experiment: qHTS assay to identify novel small-molecules to repurpose for Merkel cell carcinoma treatment (AID 1296009); conditions: MCC and control cell lines, CellTiter-Glo viability, 72 h; series mostly up to 46 µM; note: nearly all actives have a fitted effect of over 60% in size; note: potency is the fitted concentration of half-maximal effect
In short: (§3)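 Cells were incubated with compound for 72 hr at 37 degree celsius before CellTiter-Glo addition. Luminescence was normalized with no-cell wells as full cytotoxicity and DMSO as baseline.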

astro = experiment: Drug repurposing screens with cells derived from glioblastoma tumor samples (AID 1345199); conditions: viability, ATP luminescence, 48 h; series mostly up to 45.9 µM; note: nearly all actives have a fitted effect of over 40% in size; note: potency is the fitted concentration of half-maximal effect; for activity, negative = cell killing: % is set by controls: 0 for no effect and ±100 for the full control effect
In short: as §2

OV90 = experiment: Primary qHTS to identify gynecologic anti-cancer compounds using libraries of approved drugs and bioactive compounds (AID 1345084); conditions: Gynecologic cancer cell panel viability, ATPlite luminescence, 48 h; series mostly up to 57.5 µM; note: nearly all actives have a fitted effect of over 55% in size; note: potency is the fitted concentration of half-maximal effect
In short: as §1

UISO = experiment: qHTS assay to identify novel small-molecules to repurpose for Merkel cell carcinoma treatment (AID 1296009); conditions: MCC and control cell lines, CellTiter-Glo viability, 72 h; series mostly up to 46 µM; note: nearly all actives have a fitted effect of over 60% in size; note: potency is the fitted concentration of half-maximal effect
In short: as §3

[3] = at 45.9 µM (top of the series), tumour line B
[4] = at 45.9 µM (top of the series), tumour line D
[5] = at 108 µM (top of the series), tumour line B
[6] = at 108 µM (top of the series), tumour line D

Nuclear receptor subfamily 1 group I member 2 (Rattus norvegicus), sequence (Q9R1A7 whole entry, looked up): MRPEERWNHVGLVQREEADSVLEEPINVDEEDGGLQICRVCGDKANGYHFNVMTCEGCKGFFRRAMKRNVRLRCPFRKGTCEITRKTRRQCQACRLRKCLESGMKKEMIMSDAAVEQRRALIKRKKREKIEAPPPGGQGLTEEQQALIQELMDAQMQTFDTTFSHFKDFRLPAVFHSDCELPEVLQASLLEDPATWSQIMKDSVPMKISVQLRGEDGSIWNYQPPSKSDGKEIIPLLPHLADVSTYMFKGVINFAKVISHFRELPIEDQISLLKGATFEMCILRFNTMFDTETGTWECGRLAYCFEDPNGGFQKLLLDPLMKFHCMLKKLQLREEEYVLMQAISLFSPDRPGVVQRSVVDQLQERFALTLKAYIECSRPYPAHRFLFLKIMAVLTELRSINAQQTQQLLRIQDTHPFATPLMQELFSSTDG

CNC(=O)Oc1cccc2ccccc12
inactive: Potency (C33A) | Potency (CAOV3) | Potency (CASKI) | Potency (Es-2) | Potency (HeLa) | Potency (Hek293T) | Potency (JEG-3) | Potency (PA-1) | Potency (SKOV3) | Potency (Tov-21-G) | Potency (Tov112D) | max response [2] 5.05% and 2.44%
active: Potency ([1]; tumour line A) 35.5 µM

CC(CC(C#N)(c1ccccc1)c1ccccc1)N(C)C (stereo unspecified)
inactive: Potency (C33A) | Potency (CASKI) | Potency (Es-2) | Potency (HeLa) | Potency (Hek293T) | Potency (JEG-3) | Potency (PA-1) | Potency (Tov-21-G) | Potency (Tov112D) | Potency (astro)
active: Potency (WaGa) 43.3 µM

C[C@]12C=CC(=O)C=C1CC[C@@H]1[C@@H]2CC[C@@]2(C)[C@H]1CC[C@]2(C)O
inactive: Potency (C33A) | Potency (CASKI) | Potency (Es-2) | Potency (HeLa) | Potency (Hek293T) | Potency (JEG-3) | Potency (OV90) | Potency (PA-1) | Potency (SKOV3) | Potency (Tov-21-G) | Potency (Tov112D) | activity, negative = cell killing [1, 3] -4.86% | activity, negative = cell killing [1, 4] -22.4%

O=C(O)CCCCCCNC1c2ccccc2CCc2ccccc21
inactive: Potency (WaGa) | Potency (C33A) | Potency (CAOV3) | Potency (CASKI) | Potency (Es-2) | Potency (HeLa) | Potency (Hek293T) | Potency (JEG-3) | Potency (OV90) | Potency (PA-1) | Potency (Tov-21-G) | Potency (Tov112D) | activity, negative = cell killing [1, 3] 2.2% | activity, negative = cell killing [1, 4] -6.72%

CC#C[C@]1(O)CC[C@H]2[C@@H]3C[C@H](C)C4=CC(=O)CC[C@]4(C)[C@H]3CC[C@@]21C
active: Potency (HeLa) 6.31 µM | Potency (PA-1) 25.1 µM
inactive: Potency (UISO) | Potency (C33A) | Potency (CAOV3) | Potency (CASKI) | Potency (Es-2) | Potency (Hek293T) | Potency (Tov-21-G) | Potency (Tov112D)

COc1cc(CC(C)N)c(OC)cc1Br (stereo unspecified)
active: Potency (WaGa) 50.4 µM | Potency (HeLa) 25.1 µM | Potency ([1]; tumour line A) 35.5 µM and 12.6 µM
inactive: Potency (CAOV3) | Potency (Es-2) | Potency (JEG-3) | Potency (OV90) | Potency (Tov112D) | activity, negative = cell killing [1, 3] -9.73% | activity, negative = cell killing [1, 5] -15.6% | Potency (astro)

CC[C@H](O)C(C[C@H](C)N(C)C)(c1ccccc1)c1ccccc1
inactive: Potency (C33A) | Potency (Es-2) | Potency (HeLa) | Potency (Hek293T) | Potency (JEG-3) | Potency (PA-1) | Potency (Tov-21-G) | activity, negative = cell killing [1, 5] -29.7%
active: Potency ([1]; tumour line A) 44.7 µM | Potency ([1]; tumour line D) 70.8 µM

Cc1nnc2n1-c1sc(CCc3ccc(CC(C)C)cc3)cc1C(c1ccccc1Cl)=NC2C (stereo unspecified)
inactive: Potency (CASKI) | Potency (JEG-3) | Potency (Tov112D)
active: Potency (UISO) 16.8 µM | Potency (astro) 35.5 µM

CNC(C)Cc1ccc2c(c1)OCO2 (stereo unspecified)
inactive: Potency (C33A) | Potency (CAOV3) | Potency (CASKI) | Potency (Es-2) | Potency (HeLa) | Potency (Hek293T) | Potency (JEG-3) | Potency (OV90) | Potency (PA-1) | Potency (SKOV3) | Potency (Tov-21-G) | Potency (Tov112D) | activity, negative = cell killing [1, 5] 0.451% | activity, negative = cell killing [1, 6] -9%
active: Potency ([1]; tumour line A) 50.1 µM

CCO[C@H]1O[C@@H]2OC3(C)CC[C@H]4[C@H](C)CC[C@@H]([C@H]1C)[C@@]24OO3
inactive: Potency (C33A) | Potency (CAOV3) | Potency (CASKI) | Potency (Es-2) | Potency (HeLa) | Potency (JEG-3) | Potency (OV90) | Potency (PA-1) | Potency (SKOV3) | Potency (Tov-21-G) | Potency (Tov112D)
active: Potency (WaGa) 18.8 µM

CC[C@H]1C[C@@H]2C[C@H]3c4[nH]c5ccc(OC)cc5c4CCN(C2)[C@@H]13
active: Potency (WaGa) 42.4 µM | Potency (OV90) 31.6 µM
inactive: Potency (C33A) | Potency (CASKI) | Potency (Es-2) | Potency (HeLa) | Potency (Hek293T) | Potency (JEG-3) | Potency (SKOV3) | Potency (Tov-21-G) | Potency (Tov112D) | Potency (astro)

Clc1ccc(CSC(Cn2ccnc2)c2ccc(Cl)cc2Cl)cc1 (stereo unspecified)
active: Potency (UISO) 26.6 µM | Potency ([1]; tumour line A) 2.24 µM
inactive: Potency (CASKI) | Potency (Es-2) | Potency (HeLa) | Potency (JEG-3) | Potency (PA-1) | Potency (Tov-21-G) | Potency (Tov112D)

C[C@H](CN1CCOCC1)C(C(=O)N1CCCC1)(c1ccccc1)c1ccccc1
inactive: Potency (C33A) | Potency (CASKI) | Potency (Es-2) | Potency (HeLa) | Potency (Hek293T) | Potency (JEG-3) | Potency (PA-1) | Potency (SKOV3) | Potency (Tov-21-G) | Potency (Tov112D) | activity, negative = cell killing [1, 5] -15.2% | activity, negative = cell killing [1, 6] -29.8%
active: Potency ([1]; tumour line A) 35.5 µM

Clc1ccc(CO/N=C(\Cn2ccnc2)c2ccc(Cl)cc2Cl)c(Cl)c1
inactive: Potency (C33A) | Potency (CAOV3) | Potency (CASKI) | Potency (Es-2) | Potency (HeLa) | Potency (Hek293T) | Potency (JEG-3) | Potency (SKOV3) | Potency (Tov-21-G) | Potency (Tov112D)
active: Potency ([1]; tumour line A) 2.82 µM | Potency ([1]; tumour line D) 11.2 µM

Nc1ccc(Cl)cc1C(=O)c1ccccc1F
inactive: Potency (WaGa) | Potency (C33A) | Potency (CAOV3) | Potency (CASKI) | Potency (Es-2) | Potency (HeLa) | Potency (Hek293T) | Potency (JEG-3) | Potency (OV90) | Potency (PA-1) | Potency (SKOV3) | Potency (Tov-21-G) | Potency (Tov112D)

CCC(OC(C)=O)C(CC(C)NC)(c1ccccc1)c1ccccc1 (stereo unspecified)
inactive: Potency (Tov-21-G)
active: Potency (UISO) 49.1 µM | Potency (HeLa) 31.6 µM

CC(=O)OC1(c2ccccc2)CCN(CCc2ccccc2)CC1
active: Potency (UISO) 24.8 µM
inactive: Potency (C33A) | Potency (Es-2) | Potency (HeLa) | Potency (Hek293T) | Potency (JEG-3) | Potency (PA-1) | Potency (Tov-21-G) | Potency (Tov112D) | Potency (astro)

Reference: PubChem BioAssay (NCATS)
